Measurements as given in PubChem BioAssay AID1259418 (Broad Institute, 2018).
Among all 3,400 compounds or so, about 840 (25%) were called active. Another 11% or so got no clear call; they are omitted. A selection follows. Measured potencies and affinities stand elsewhere. A number with no mark means an inactive call.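 Rule for the calls: active = fitted half-maximal concentration of signal decrease at or below twice the sample's top tested concentration; inconclusive = flat curve between -70 and -30 percent, or poor fit; inactive = flat within 30 percent, signal rise, or potency above limit.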

Assay: inhibitors of Toxoplasma growth in IFN-γ-primed HeLa – cell-based, ME49Luc, luciferase, 72 h, dose response (AID 1259418)
Details: T. gondii ME49Luc in IFN-y HeLa, active compounds read low, -100% = high-dose IFN-γ control wells; at 19.5 µM unless noted
`COC(=O)C1CC23C=CNC4CCC5(c6ccccc6NC15C2C)C43` (stereo not drawn) gave a max activity of 26.5% [at 10 µM].
In the case of `COc1ccc(-c2nc3c(s2)CN(S(=O)(=O)c2ccc(F)cc2F)CC3)cc1`, the max activity is reported as 13% [at 5 µM].
Compound `COC(=O)c1cccc(NC(=O)Nc2ccc(-c3nc(-c4cc(C)ccc4C)co3)cc2)c1` has a max activity of 11.4% [at 5 µM].
Work on `CCc1cc(C2CCCN2C(=O)Cn2nc(C(F)(F)F)cc2C)on1` (stereo not drawn) yielded a max activity of -8.33% [at 5 µM].
In the case of `Cc1ccccc1-c1nc(CN2CCN(C(=O)Nc3cccc(C)c3C)CC2)c(C)o1`, the max activity is reported as -5.68% [at 2.6 µM].
In the case of `COCCCNC(=O)Cn1c(=O)c(S(=O)(=O)c2ccccc2)cc2cc(C)ccc21`, the max activity is reported as 5.8% [at 2.6 µM].
Work on `Cc1ccc(NC(=O)Nc2ccc(-c3nc(-c4cccc(Br)c4)co3)cc2)cc1` yielded a max activity of 18.1% [at 0.16 µM].
`Cc1ccc(-c2ccc(OCCNC(=O)c3sc(-c4ccccc4)nc3C)nn2)cc1` gave a max activity of 10.9% [at 2.6 µM].
Work on `COc1ccc(NC(=O)N2CCc3nc(-c4ccccc4)sc3C2)c(OC)c1` yielded a max activity of 19.6% [at 10 µM].
Compound `Cc1cc(C2CCCN2C(=O)c2cc(C(F)(F)F)nn2C)on1` (stereo not drawn) has a max activity of 8.24% [at 1.35 µM].
`Cc1nc(-c2ccc(F)cc2)sc1-c1ccc(SCc2ccccn2)nn1` gave a max activity of 11.9%.
`Cc1ccc(-c2coc(-c3ccc(NC(=O)Cc4ccccc4C)cc3)n2)cc1` gave a max activity of 19%.
`Cc1ccccc1NC(=O)N1C[C@H]2C[C@H](C(=O)NC3CCC3)[C@@H](C1)O2` gave a max activity of 41.9%.
Compound `COc1ccc(NC(=O)Nc2ccc(-c3nc(-c4ccc(C)cc4C)co3)cc2)cc1` has a max activity of -20.8% [at 0.16 µM].
In the case of `COc1cc(NC(=O)Nc2ccc(-c3nc(-c4cc(C)ccc4C)co3)cc2)cc(OC)c1`, the max activity is reported as 6.94% [at 0.08 µM].
For `COc1ccc(C(=O)Nc2ccc(-c3nc(-c4ccc(C)cc4C)co3)cc2)cc1`, the max activity was 25.2% [at 0.35 µM].
In the case of `COc1cc(OC)cc(C(=O)Nc2ccc(-c3nc(-c4cc(C)ccc4C)co3)cc2)c1`, the max activity is reported as 19.3% [at 0.16 µM].
Compound `COc1ccc(-c2nc3c(s2)CN(S(=O)(=O)c2ccc(C(C)(C)C)cc2)CC3)cc1` has a max activity of 5.19%.
In the case of `COc1ccc(-c2nc(Nc3ccccc3C)c3ccccc3n2)cc1`, the max activity is reported as -9.66% [at 10 µM].
With `COc1ccc(CCNc2ncnc3c2cnn3-c2ccccc2)cc1OC` the max activity was 24.5% [at 5 µM].
`CCSc1ccc2c(c1)N(CCCN1CCN(C)CC1)c1ccccc1S2` gave a max activity of 26.9%.
With `CCOC(=O)Cc1ccc(NC(=O)Nc2ccc(-c3nc(-c4ccccc4)co3)cc2)cc1` the max activity was 9.92% [at 2.6 µM].
`COc1cc(CN2C[C@@H]3N[C@H](C2)C3c2ccc(-c3ccc(C#N)cc3)cc2)cc(OC)c1` (stereo partly drawn) gave a max activity of 27% [at 10 µM].
For `OC[C@@H]1[C@@H](c2ccc(-c3cccnc3)cc2)[C@@H]2CN(Cc3ccccn3)CCCCN12`, the max activity was -5.02% [at 1.2 µM].
Compound `Fc1cccc(-c2ccc(C3[C@H]4CNC[C@@H]3N4Cc3ccccn3)cc2)c1` (stereo partly drawn) has a max activity of 18.9% [at 5 µM].
In the case of `OC[C@@H]1[C@@H](c2ccc(-c3cccc(F)c3)cc2)[C@@H]2CN(Cc3cncnc3)CCCCN12`, the max activity is reported as 12.9%.
In the case of `COc1cccc(-c2ccc(C3[C@H]4CNC[C@@H]3N4Cc3nccs3)cc2)c1` (stereo partly drawn), the max activity is reported as 51.8% [at 21 µM].
Work on `O=C(c1cccs1)N1CCC2(CC1)Nc1cc(F)ccc1-n1cccc12` yielded a max activity of 9.34% [at 0.68 µM].
For `O=C(CCC1Nc2c3ccccc3nc(=S)n2C1=O)NCCN1CCC(Cc2ccccc2)CC1` (stereo not drawn), the max activity was 54.5% [at 10 µM].
`CCc1ccc2c(c1)cc(S(=O)(=O)c1ccccc1)c(=O)n2CC(=O)NCCCOC` showed a max activity of 8.62% [at 10 µM].
`COCCN1CCc2nc(SCc3nc(-c4ccccc4OC)oc3C)[nH]c(=O)c2C1` showed a max activity of 14.3% [at 5 µM].
Work on `COc1cc(-c2noc(-c3nnn(Cc4nc(-c5ccccc5)oc4C)c3C)n2)ccc1OC(C)C` yielded a max activity of 9.04% [at 0.16 µM].
In the case of `CSc1cccc(NC(=O)N2CCc3nc(-c4ccc(C)cc4)sc3C2)c1`, the max activity is reported as 42.8% [at 10 µM].
`O=C(Nc1ccc(-c2nc(-c3ccccc3)co2)cc1)c1ccccc1Cl` gave a max activity of 40%.
For `Cn1nccc1C(=O)N1CCC2(CC1)Nc1cc(F)ccc1-n1cccc12`, the max activity was -9.01%.
With `c1csc(-c2cc(NC3CCNCC3)nc3[nH]ccc23)n1` the max activity was 35.6% [at 5 µM].
Work on `Fc1ccc(Nc2nc(SCc3ccccc3F)nc3ccccc23)cc1` yielded a max activity of 12.5%.
`Fc1cccc(CSc2nc(Nc3ccc4c(c3)OCO4)c3ccccc3n2)c1` showed a max activity of 11.5%.
For `COc1cc(Nc2nc(SCc3ccccc3Cl)nc3ccccc23)cc(OC)c1OC`, the max activity was 11% [at 0.68 µM].
In the case of `Clc1ccc(CSc2nc(Nc3ccc4c(c3)OCO4)c3ccccc3n2)cc1`, the max activity is reported as 5.7% [at 2.6 µM].
For `CCc1ccc(-c2noc(-c3nnn(Cc4nc(-c5ccccc5)oc4C)c3C)n2)cc1`, the max activity was 20.7%.
For `Cc1ccc(NC(=O)Nc2ccc(-c3nc(-c4ccc(C)cc4C)co3)cc2)cc1`, the max activity was 46.2%.
Compound `Cc1ccccc1CNC1=NCCNC12CCN(S(=O)(=O)c1ccc(CC(C)C)cc1)CC2` has a max activity of 13.3% [at 2.6 µM].
`CC(C)Cc1ccc(S(=O)(=O)N2CCC3(CC2)NCCN=C3NCc2cc(F)cc(F)c2)cc1` showed a max activity of 20.3%.
For `Cc1ccc(CNC2=NCCNC23CCN(S(=O)(=O)c2ccc(CC(C)C)cc2)CC3)cc1`, the max activity was 13.1% [at 10 µM].
For `COc1ccc(NC(=O)N2CCc3nc(-c4ccccc4)sc3C2)cc1OC`, the max activity was -8.38% [at 0.35 µM].
`Cc1nc(OCC(=O)Nc2ccc(Br)cc2)c2ccccc2n1` showed a max activity of 28% [at 1.35 µM].
For `Cc1ccc(C)c(NC(=O)COc2nc(C)nc3ccccc23)c1`, the max activity was 15.8% [at 10 µM].
